High-throughput results deposited in PubChem BioAssay by National Center for Advancing Translational Sciences (NCATS).
uPA generation = inhibitors of cell surface uPA generation; cell surface uPA generation assay, qHTS; Potency, µM (series often up to 38.3 µM), for inactives: top-dose activity change, negative = inhibition, actives largely listed as inhibitors; hit rate 0.31% among 330,000; AID 540303; active = well fitted inhibition curve with a large enough effect; inconclusive = small, poorly fitted or top-dose-only effect; inactive = no such curve, though single readings can be large or run the other way; tested in mouse RAW 264.7 cells; also: % is scaled to controls: 0 for no effect and ±100 for the full control effect; nearly all actives have a fitted effect of over 55% in size
FLuc counter = firefly luciferase modulation, counter-screen for miR-21 project; P08659; purified FLuc, Km substrates, luminescence inhibition; Potency, µM (series often up to 57.5 µM), for inactives: at the top dose activity change, negative = inhibition, actives largely listed as inhibitors; hit rate 6.9% among 360,000;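 also: plate controls were vehicle for no effect and reference inhibitor for full effect; nearly all actives have a fitted effect of over 55% in size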
Target sequence (P08659 whole entry, looked up): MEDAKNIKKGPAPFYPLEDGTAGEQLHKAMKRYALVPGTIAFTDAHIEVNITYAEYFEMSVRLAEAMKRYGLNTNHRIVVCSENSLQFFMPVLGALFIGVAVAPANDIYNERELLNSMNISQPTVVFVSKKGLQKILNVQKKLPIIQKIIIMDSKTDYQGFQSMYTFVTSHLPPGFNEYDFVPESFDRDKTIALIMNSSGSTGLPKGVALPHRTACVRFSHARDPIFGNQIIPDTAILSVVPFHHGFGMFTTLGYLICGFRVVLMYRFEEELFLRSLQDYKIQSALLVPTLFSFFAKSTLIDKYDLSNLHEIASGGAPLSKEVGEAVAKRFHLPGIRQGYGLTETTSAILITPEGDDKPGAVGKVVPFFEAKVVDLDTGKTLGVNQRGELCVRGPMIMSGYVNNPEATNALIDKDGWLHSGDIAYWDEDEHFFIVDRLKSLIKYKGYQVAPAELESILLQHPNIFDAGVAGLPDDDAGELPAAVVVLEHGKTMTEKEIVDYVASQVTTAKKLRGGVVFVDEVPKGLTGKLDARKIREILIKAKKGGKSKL
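Biochemical qHTS of compounds, final roughly 60 µM downward over six points, against 10 nM purified firefly luciferase using Km concentrations of substrates (10 uM D-luciferin, 10 uM ATP) in Tris acetate pH 7.5 buffer; luminescence output.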
ELG1 genotoxic = genotoxicity induction in ELG1-luciferase HEK293T cells | HEK293T ELG1-luciferase reporter, luminescence, 16 h | Potency, µM (highest dose often 46 µM), for inactives: at the top dose activity change, positive = activation, actives largely listed as activators | hit rate 1.3% among 330,000 | AID 504466; also: % of control where 0% means no effect; nearly all actives have a fitted effect of over 60% in size
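Screening used a luciferase reporter fused to human ELG1 in HEK293T cells. Luminescence was read on a CCD plate imager after 16 hr exposure and 30 min ONE-Glo incubation.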
NPC1 promoter act = activators of NPC1 promoter. AID 485313. hit rate 2.4% among 320,000. Potency, µM (series often up to 9.22 µM), for the others: at the highest dose activation, most hits filed as activators. Huh7 NPC1 promoter luciferase reporter, 24 h; also: % of control where 0% means no effect; nearly all actives have a fitted effect of over 60% in size
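Luminescence from an NPC1 promoter-driven luciferase reporter in stably transfected Huh7 cells was measured after 24 h compound treatment at 37 °C, followed by 10 min ambient incubation with luciferase detection reagent.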
Rab9 promoter act = activates the Rab9 promoter. Potency, µM (series often up to 9.22 µM), for inactives: at the highest dose activation, negative = inhibition, most hits filed as activators. hit rate 2.8% among 320,000. Huh7 Rab9 promoter-luciferase reporter, luminescence, 24 h; also: % of control where 0% means no effect; nearly all actives have a fitted effect of over 60% in size
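Cells were plated at 1500 per well in reduced-serum medium with 10% FBS and left 2 h. Compound in DMSO was then added for 24 h at 37 °C. Reporter signal was read by luminescence after 10 min with luciferase detection reagent.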
SMN2 splice enh = increases expression of the SMN2 splice variant; HEK293 SMN2-luciferase splicing reporter, luminescence, 30-36 h; Potency, µM (doses to about 46.1 µM), without a hit: at the top dose activity change, positive = activation, hits mostly activators; hit rate 2.8% among 210,000; also: % of control where 0% means no effect; nearly all actives have a fitted effect of over 55% in size
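HEK293 cells carry an SMN2 minigene-luciferase reporter in which exon 7 inclusion puts luciferase in frame. Cells were seeded at 2000 cells/well, attached for 10-12 hours, then exposed to compounds for 30-36 hours at 37C before ONE-Glo luminescence.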
Active calls of the source: *; ? = inconclusive; nt = no result given; [ ] = another dose, or the depositor's remark. Only some compounds are listed: those with a hit (about 7.3% of all), similar ones and a draw of the others. Unless noted, calls follow the shape of the dose curve; as a rule, active = well fitted curve in the direction sought with a large enough effect; inconclusive = small, poorly fitted or top-dose-only effect, or another doubt; inactive = no such curve, though single readings can be large; an effect the other way counts as inactive or inconclusive. Potency is read from the fitted curve at half-maximal effect.

SMILES	uPA generation	FLuc counter	ELG1 genotoxic	NPC1 promoter act	Rab9 promoter act	SMN2 splice enh
COc1ccc(/C=C/c2cc(C(F)(F)F)on2)cc1	0%	6µM*	13%	12%	0%	nt
O=S(=O)(c1ccccc1)c1nnn2c1nc(NCc1ccc(F)cc1)c1sccc12	nt	3%	nt	nt	nt	nt
Cc1ccc(N(Cc2ccccc2)Cc2ccccc2)cc1	nt	nt	nt	nt	nt	-7%[9.22 µM]
COc1cc(/C=C(\C#N)c2nc3ccccc3n2C)cc(OC)c1OC	nt	19µM*	nt	nt	nt	-11%
Nc1nc(-c2ccc3c(c2)OCCO3)c(CC(=O)O)s1	0%	?	-1%	-3%	11%	nt
COc1ccccc1-c1nn2c(-c3ccccc3Cl)nnc2s1	nt	-2%	1%	1%	3%	-8%
COc1ccc2cc3cc(C(=O)Nc4cc(OC)c(OC)c(OC)c4)oc3nc2c1	1%	2%	-14%	-1%	-8%	-9%
CCCOc1ccc(C(=O)N(Cc2cccs2)c2ccc(C)cc2)cc1	nt	-7%	nt	nt	nt	nt
O=C(CCCCl)Oc1ccc2cc(-c3ccc4ccccc4n3)c(=O)oc2c1	3%	?	?	?	?	13µM*
CCCCN(CC)CCCNC(=O)c1sc2nc(C)cc(C)c2c1-n1cccc1	nt	0%	nt	nt	nt	nt
O=S(=O)(Cc1cc(-c2ccccc2Cl)no1)c1ccccc1	-6%	17µM*	?	?	2.8µM*	?
COC(=O)c1ccsc1NC(=O)c1ccc2c(c1)OCCO2	-4%	19µM*	14%	-1%	17%	nt
C=C1C=C(C(F)F)n2ncc(C(=O)NCCc3ccccc3Cl)c2N1	nt	12%	nt	nt	nt	nt
Oc1ccc(/C=C/c2ccnc3ccccc23)cc1	-19%	24µM*	11%	10%	17%	21%
COc1ccc(/C=N/Nc2ncc(Br)cn2)c(OC)c1	-12%	2.7µM*	7.3µM*	9%	?	22µM*
Cc1ccc(C(=O)CC(=O)c2ccccc2C)c(O)c1	-15%	?	-1%	21%	21%	nt
CCc1ccc(NC(=O)CCNS(=O)(=O)c2ccc3c(c2)CCCC(=O)N3)cc1	nt	8%	nt	nt	nt	nt
Cc1oc2c(c1C(=O)NCc1cccc(Br)c1)C1=NCCN1C=N2	nt	0%	nt	nt	nt	nt
Cc1ccc(Nc2cccccc2=O)cc1	-1%	15µM*	?	?	3.5µM*	nt
Cc1nc2oc3ccccc3c(=O)c2cc1C(=O)O	2%	-15%	8%	2%	-2%[1.84 µM]	nt
C/C(=N\Nc1cc(-c2ccccc2)nc(-c2ccccc2)n1)c1ccc(O)c(C)c1	2%	0%	-3%	-3%	0%	nt
O=C(Nc1ccccc1)C1=C[C@H](c2ccc3c(c2)OCO3)C[C@H](OCCCCO)O1	0%	15µM*	17%	11%	30%	nt
COc1ccccc1NC(=O)Cn1cnc2c(cnn2-c2ccccc2)c1=O	0%	-6%	2%	-12%	-2%	-30%
CC(C)C(=O)Nc1ccccc1C(=O)OCC(=O)c1ccc2c(c1)OCCO2	-3%	1.3µM*	0%	?	2.8µM*	-18%
Cc1ccc(-n2cc(CNCCN3CCOC3=O)c(-c3cccc(C)c3)n2)cc1	-4%	-16%	2%	-4%	-3%	nt
SMILES	uPA generation	FLuc counter	ELG1 genotoxic	NPC1 promoter act	Rab9 promoter act	SMN2 splice enh
CC/C=C\C/C=C\C/C=C\C/C=C\C/C=C\C/C=C\CCC(=O)O[C@H](COCCCCCCCCCCCCCCCC)COP(=O)([O-])OCC[N+](C)(C)C	nt	nt	nt	nt	nt	0%
O=C(N/N=C/c1ccc2c(c1)OCO2)c1ccc(Br)o1	-6%	4.8µM*	10µM*	4.5µM*	2.8µM*	13µM*
COc1ccc(OCCC(=O)Nc2nccs2)cc1	4%	?	8%	1%	12%	10%
COc1cc(C)ccc1OCCOc1ccccc1Cl	-8%	19µM*	?	?	?	5%
CC(C)Cc1nnc(NC(=O)CC(=O)Nc2ccccc2C(=O)O)s1	-10%	15µM*	8%	12%	7%	-10%
CCN(C(=O)c1cnc2ccc(C)cn2c1=O)c1ccccc1	nt	0%	nt	nt	nt	-9%
Cc1oc(-c2cccc(Cl)c2)nc1CSc1nc2ncccc2[nH]1	nt	-16%	nt	nt	nt	nt
CC(C)CN(CCCNC(=O)CN1N=C(c2ccc(Cl)cc2)CCC1=O)CC(C)C	9%	0%	0%	2%	-6%	nt
O=C(CSc1nc2c([nH]c3ccccc32)c(=O)n1-c1ccccc1)N1CCCCCC1	nt	5%	nt	nt	nt	nt
C=CCn1c(-c2cccc(OC)c2)n[nH]c1=S	-7%	-3%	3%	0%	-3%	-5%
O=C(N/N=C/c1ccc2c(c1)OCO2)c1cc(-c2ccccc2)nc2ccccc12	-10%	11µM*	0%	1%	-3%	-11%[1.84 µM]
Cc1cccc(Nc2nc(-c3ccc(F)c(C)c3)cs2)n1	5%	6µM*	11%	3.2µM*	4µM*	nt
CCc1cccc(NC(=O)c2coc(=O)c3ccccc23)c1	nt	11µM*	nt	nt	nt	12%
CC(C)NC(=O)c1[nH]nc2c1CCc1ccccc1-2	-54%	19µM*	?	?	3.5µM*	nt
C/C(=C1/C(=O)N(c2ccc([N+](=O)[O-])cc2)N=C1c1ccccc1)N(C)C	nt	3%	-4%	?	21%	-32%
Cc1ccc(-c2nnc(Cc3ccc(Cl)cc3)o2)cc1	-4%	17µM*	16µM*	23%	28%	21%
O=C(Nc1ccc2c(c1)OCO2)c1cnn2cccnc12	-16%	9.5µM*	4.1µM*	2.2µM*	1.6µM*	11µM*
CCc1c(C)[nH]c(C(=O)OCc2ccccc2)c1C	5%	?	?	21%	?	nt
COc1cc(SC)ccc1C(=O)Nc1ccc(Cl)cn1	-17%	0.076µM*	?	0.89µM*	0.89µM*	nt
O=C(c1ccccc1)c1cnc(Nc2ccccc2Cl)s1	nt	1.9µM*	?	1µM*	1.3µM*	20µM*
COCCN(CCOC)c1nc(C)nc2c1nc(-c1ccccc1)n2CCN1CCCC1	nt	nt	nt	nt	nt	-6%
COc1ccc(OCc2cc(C(=O)NCc3cccc(C)n3)no2)c(Cl)c1	-4%	24µM*	26%	?	?	nt
N/C(=N\OC(=O)CCCOc1ccccc1)c1ccncc1	3%	-2%	1%	0%	-4%	10%
CCCc1cc(=O)oc2cc(C)cc(OCC(=O)Nc3ccccn3)c12	-6%	4%	1%	-3%	12%	nt
